Source: PubChem BioAssay
PLK1 PBD block: blocks phosphopeptide binding to human PLK1 polo-box domain; 360,000 tested, 2.8% active; Plk1 PBD binding of FITC phosphopeptide, fluorescence polarization; P53350; Potency, µM, without a hit: max response, negative = inhibition, usual class: inhibitors; further: series mostly up to about 57 µM; nearly all actives have a fitted effect of over 65% in size
KAT2A inh: blocks human GCN5L2 histone acetyltransferase | GCN5L2 HAT assay, ThioGlo1 CoA-SH fluorescence | 390,000 tested, 0.21% active | AID 504327 | Potency, µM (top dose mostly 58.9 µM), for the others: at the top dose activity change, negative = inhibition, most hits filed as inhibitors
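GCN5L2 (20nM final) in 50mM HEPES, 0.1mM EDTA pH 7.5, 0.01% Tween-20 was preincubated 15 min at room temperature with compound, then given ThioGlo1 (50uM), H3(1-25) peptide (75uM) and acetyl-CoA (70uM); CoA-thiol fluorescence (Ex340/Em540) was read at 0 and 20 min.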
DT40 TDP1 CPT: growth inhibition of DT40 Tdp1-/-;hTDP1 cells with camptothecin (screen for TDP1 inhibitors). chicken DT40 Tdp1-/-;hTDP1 cells + 20 nM CPT, ATP luminescence, 48 h. Potency, µM (series often up to 46.2 µM), for the others: top-dose activity change, negative = growth inhibition, actives largely listed as inhibitors. 420,000 tested, 12% active. AID 686979; further: nearly all actives have a fitted effect of over 55% in size
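Chicken DT40 Tdp1-/- cells stably complemented with human TDP1 were seeded at 400 cells/well in medium containing 20 nM camptothecin, exposed to pin-transferred compounds, and grown at 37 °C for at least 48 hr. Viability was read as ATP luminescence.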
TDP1 block: TDP1 (human) enzyme inhibition | Q9NUW8 | recombinant TDP1, AlphaScreen DNA substrate cleavage | Potency, µM (top dose mostly 130 µM), for the others: top-dose activity change, negative = inhibition, usual class: inhibitors | 350,000 tested, 0.28% active; further: nearly all actives have a fitted effect of over 40% in size
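Enzyme-compound mixtures sat 15 min at room temperature, followed by a 5 min reaction with 15 nM final substrate and 10 min with AlphaScreen beads. Recombinant human Tdp1 was used at 1 nM final.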
VDR inhibitor: blocks the human vitamin D receptor; P11473; VDR-SRC2-3 peptide fluorescence polarization, 2 h; Potency, µM, without a hit: max response, negative = inhibition, most hits filed as inhibitors; 400,000 tested, 0.93% active; AID 504847
Target sequence (P11473 whole entry, looked up): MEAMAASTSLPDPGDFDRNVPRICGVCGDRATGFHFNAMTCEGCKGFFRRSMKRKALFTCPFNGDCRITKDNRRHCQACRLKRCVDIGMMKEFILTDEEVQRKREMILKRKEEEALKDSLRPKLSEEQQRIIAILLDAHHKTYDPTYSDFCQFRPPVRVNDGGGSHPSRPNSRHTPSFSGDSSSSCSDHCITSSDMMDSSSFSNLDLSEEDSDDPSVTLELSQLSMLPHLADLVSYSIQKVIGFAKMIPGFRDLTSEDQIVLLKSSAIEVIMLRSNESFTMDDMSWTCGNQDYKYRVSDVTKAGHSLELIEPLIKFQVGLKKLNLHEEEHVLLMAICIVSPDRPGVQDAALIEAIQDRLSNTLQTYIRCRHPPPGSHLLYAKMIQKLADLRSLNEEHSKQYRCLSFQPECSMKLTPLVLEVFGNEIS
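VDR–SRC2-3 interaction, FP format. Cmpds 23 nl via pintool, brief spin, 2 h ambient incubation.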
DT40 TDP1 no CPT: qHTS for Inhibitors of human tyrosyl-DNA phosphodiesterase 1 (TDP1): qHTS in cells in absence of CPT. DT40 Tdp1-/- hTDP1 cells, no CPT, ATP luminescence, 48 h. Potency, µM (titrated, usually from 46.2 µM), without a hit: at the highest dose activity change, negative = growth inhibition, actives largely listed as inhibitors. 420,000 tested, 15% active. AID 686978, 2013; further: nearly all actives have a fitted effect of over 55% in size
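Compound effects on proliferation are scored in DT40 Tdp1-/-;hTDP1 cells in the absence of CPT. ATP levels (CellTiter-Glo luminescence) are recorded after a ≥48 hr, 37 °C incubation.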
Numbers without * were called inactive; ? = inconclusive; · = no result given; [ ] = another dose, or the depositor's remark. Hits are enriched below; roughly 18% of the tested compounds scored in any of these assays. The call rests on the fitted dose curve; in most records, active means well fitted curve in the direction sought with a large enough effect; inconclusive means small, poorly fitted or top-dose-only effect, or another doubt; inactive means no such curve, though single readings can be large; an effect the other way counts as inactive or inconclusive. On the % scale 0 is the no-effect control and ±100 the full control effect; potency means the concentration at half of the fitted maximal effect.

SMILES	PLK1 PBD block	KAT2A inh	DT40 TDP1 CPT	TDP1 block	VDR inhibitor	DT40 TDP1 no CPT
COc1ccc(NC(=O)Cn2c(=O)c(C)nc3ccccc32)cc1Cl	11%	-7%	6%	5%	3%	-4%
CCOc1ccc(CNC(=O)Cc2ccc(NC(=O)N3CCSc4ncccc43)cc2)cc1	·	-4%	16µM*	3%	7%	16µM*
COc1ccc2c(c1)c(=O)c(S(=O)(=O)c1ccc(C)cc1)cn2Cc1ccccc1C	·	-8%	?	1%	-2%	18µM*
C/C(=N\Nc1ccc([N+](=O)[O-])cc1)c1ccc(-n2nncc2C)cc1	-1%	-7%	?	-3%	1%	21µM*
COc1cc([N+](=O)[O-])ccc1NC(=S)Nn1cnnc1	9.5µM*	-18%	-24%	7%	?	8%
Cc1ccc2c(c1)c1c(n2CC(O)Cn2nc(C)c(Br)c2C)C(=O)CCC1 (stereo not given)	-12%	-5%	21µM*	-14%	11%	21µM*
O=C(COC(=O)c1ccc(F)c(S(=O)(=O)N2CCOCC2)c1)NC1CC1	-1%	-4%	0%	0%	9%	13%
CNC(=O)C1CCCN(c2nnc(C)c3c(C)n(-c4ccccc4)nc23)C1 (stereo not given)	·	-1%	-6%	-3%	-4%	-16%
COCCn1nnnc1C(c1ccc(C)cc1)N1CCN(Cc2ccc3c(c2)OCO3)CC1 (stereo not given)	24µM*	-2%	16µM*	6%	-11%	?
CCOC(=O)c1ccccc1NC1c2ccccc2C(=O)N1c1cc(C)ccn1 (stereo not given)	-6%	-9%	23µM*	0%	-18%	?
CCCCC(=O)OCC(=O)[C@]1(O)Cc2c(O)c3c(c(O)c2[C@H](OC2CC(NC(=O)C(F)(F)F)C(O)C(C)O2)C1)C(=O)c1c(OC)cccc1C3=O (stereo not given in full)	·	-15%	·	13%	?	·
CCCCCCN1C[C@H](n2cc(-c3ccc(F)cc3)nn2)[C@@H](O)C[C@@H]1c1ccccc1	-3%	·	?	·	·	?
CN(c1ccc(OC(=O)CN2C(=O)NC3(CCCC3)C2=O)cc1)S(=O)(=O)c1ccccc1	-5%	-20%	-1%	·	16%	6%
Cc1ccc2c(CN3CCN(c4ccc(Cl)cc4)CC3)cc(=O)oc2c1	·	2%	-22%	2%	9%	-26%
C=Cc1cc(F)c(S(=O)(=O)N2CCN(S(=O)(=O)c3ccc4c(c3)OCCO4)CC2)cc1F	·	·	·	1%	·	·
O=S(=O)(Nc1ccon1)c1ccc(F)c(F)c1	2%	-14%	-3%	6%	3%	15%
Cc1ccc(/C=C(\C#N)C(=O)Nc2cccc(Br)c2)o1	·	-8%	0%	4%[2.28 µM]	0%	-11%
CC(=O)c1ccccc1OCC(O)Cn1c(CO)nc2ccccc21 (stereo not given)	·	-2%	·	2%	-3%	·
Cc1ccc(OCC(=O)c2cc(C)n(C3CC3)c2C)c([N+](=O)[O-])n1	5%	18%	?	-8%	-9%	23µM*
CCN(CC(=O)Nc1ccc(NC(C)=O)cc1)C(=O)c1cc(-c2ccccc2Cl)nc2ccccc12	5%	·	?	·	13%	15µM*
O=C(Cn1c(=O)n(Cc2ccco2)c(=O)c2sc3ccccc3c21)Nc1ccc(F)cc1F	·	0%	?	-1%	-13%	10µM*
O=C(NCc1ccncc1)c1cnn(-c2nccc(-c3cc4ccccc4o3)n2)c1C1CC1	·	·	?	·	·	-28%
Nc1nc2c(nnn2C2CC(O)C(CO)O2)c(=O)[nH]1 (stereo not given)	-8%	·	29µM*	·	·	?
COCCN(C(=S)Nc1c(C)cc(C)cc1C)C(C)c1cccs1 (stereo not given)	?	-7%	?	-1%	-20%	29µM*
O=Nc1c(O)[nH]c2ccc(F)cc12	-1%	-14%	2%	-3%	-29%	-15%
SMILES	PLK1 PBD block	KAT2A inh	DT40 TDP1 CPT	TDP1 block	VDR inhibitor	DT40 TDP1 no CPT
Oc1ccc(Cl)cc1C1C=C(c2ccc3c(c2)OCO3)NC(c2ccc(Br)cc2)N1 (stereo not given)	·	·	16µM*	5%	1%	?
O=C(NC(=S)NNC(=O)c1ccco1)c1ccc(F)cc1	-15%	-13%	?	4%	23%	16µM*
COc1ccc(-c2csc(NC(=S)NC(=O)/C=C/c3ccco3)n2)cc1OC	-8%	-9%	4.6µM*	-10%	-7%	4.6µM*
Nc1cc(=O)[nH]c(SCC(=O)N2CCCC2)n1	-7%	1%	-5%	0%	4%	19%
Cc1ccc(-n2c(CCc3ccccc3)nnc2SCC(=O)NCc2ccccc2)cc1C	1%	-13%	?	6%	-1%	23µM*
COc1cc(CCNc2ccc3nnc(-c4ccccc4)n3n2)cc(OC)c1OC	-14%	-2%	16µM*	3%	0%	10µM*
Cc1cc(NC(=O)CCc2nc3cccnc3n2Cc2cccs2)ccc1Br	·	-3%	16µM*	6%	-20%	21µM*
COc1ccc(C(=O)/C=C/c2ccc(O)cc2)c(O)c1CC=C(C)C	-11%	-22%	13µM*	4%	-17%	?
CCCN(CCC)CCCNC(=O)CN1C(=O)CSc2ccc(S(=O)(=O)N3CCOCC3)cc21	-9%	-7%	-1%	-2%	-8%	0%
CC(=O)C1=C(c2ccccc2)NC(=O)NC1c1ccc(O)c(Cl)c1 (stereo not given)	-16%	-16%	28%	·	0%	-4%
c1ccc(-c2[nH]ncc2CN2CCc3ccccc3C2)cc1	-21%	-1%	4%	3%	-14%	-28%
